Experiment: anti-His antibody binders, primary screen, artefact control for SMM control protein annotation, biochemical, small-molecule microarray, 635 nm fluorescence (AID 1128);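 note: score merges feature fluorescence with signal-to-noise for each printed compound spot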
Details: anti-His Alexa647 antibody binding, higher = more signal

Row | SMILES | composite z-score
1 | COCC#Cc1ccc([C@@H]2N[C@H](C(=O)O)CC[C@H]2C)cc1 | -1.01
2 | C#CCCCON=C1[C@H]2CCn3c(=O)n([C@@H](CC)c4ccccc4)c(=O)n3[C@H]2[C@H](O)[C@@H]2O[C@H]12 | 0.114
3 | O=C1CCCC=C1C(O)C1CCCCC1 (stereo not given) | -0.481
4 | C[C@@H](c1ccccc1)N1C(=O)[C@H]2[C@H]3[C@H](O)[C@H](O)CC(=NOC[C@@H](O)COCc4ccco4)[C@H]3CC[C@H]2C1=O | 0.0749
5 | CCOC(=O)[C@H](CC(C)C)NC(=O)CCC1CC(OC(=O)NCCc2ccc(F)cc2)CC2(CCCC(COC(=O)NCc3cccc4ccccc34)O2)O1 (stereo not given in full) | 0.229
6 | COC(=O)[C@H](C)NC(=O)CCC1CC(OC(=O)NCCc2ccc(F)cc2)CC2(CCCC(COC(=O)NCCc3ccccc3OC)O2)O1 (stereo not given in full) | 0.706
7 | CCOC(=O)CCN1C(=O)[C@H]2[C@H]3[C@H](O)[C@H](O)CC(=NOCC(C)C)[C@@H]3CC[C@H]2C1=O | -0.957
8 | CC[C@@H](c1ccccc1)n1c(=O)n2n(c1=O)[C@H]1[C@H](O)[C@@H]3O[C@@H]3C(=NOCc3ccccc3)[C@H]1CC2 | 0.274
9 | COc1ccc(O[C@H]2C=C[C@@H](c3ccccc3)O[C@@H]2CON=C(C)CCN2CCCc3nc(C)c(C)cc32)cc1 | 1.5
10 | COC(OC)[C@@H](C)[C@H](OC)[C@@H](C)[C@H](OC)c1ccccc1 | -0.504
11 | CC(CCN1CCc2nc(-c3ccccc3)c(-c3ccccc3)cc2C1)=NO[C@@H](C)c1cc(-c2c(C)cc(C)cc2C)no1 | 0.962
12 | CO[C@H]1COC(=O)CCC[C@H](C)[C@H](OC)COC(=O)CC=C[C@@H]1C | 1.03
13 | COC(=O)[C@H](CCSC)NC(=O)CC=C[C@@H](C)CO | 0.293
14 | C[C@H]1CC[C@@H](C(=O)O)N[C@@H]1c1cccc(N2CCCC2=O)c1 | -0.0817
15 | C#CCCCON=C1C[C@@H](O)[C@@H](O)[C@@H]2[C@@H]3C(=O)N([C@@H](C)c4ccccc4)C(=O)[C@@H]3CC[C@@H]12 | -0.559
16 | COC(=O)[C@H](C)NC(=O)CCC1CC(OC(=O)NCc2ccc3c(c2)OCO3)CC2(CCCC(COC(=O)NCc3ccccc3)O2)O1 (stereo not given in full) | 0.554
17 | CCOC(=O)CCN1C(=O)[C@H]2[C@H]3[C@H](O)[C@H](O)CC(=NNC(=O)OCC)[C@H]3CC[C@H]2C1=O | 0.307
18 | CC(C)(C)N1C(=O)[C@H]2[C@@H]3C(=CC[C@H]2C1=O)C(=O)[C@H]1O[C@H]1[C@H]3O | 0.23
19 | O=C1[C@H]2[C@H]3[C@H](O)[C@H](O)CC(=NO[C@@H]4O[C@H](CO)[C@@H](O)[C@H](O)[C@H]4O)[C@@H]3CC[C@H]2C(=O)N1C1CCCCC1 | -0.293
20 | COc1ccc(COC(=O)NN=C2C[C@@H](O)[C@@H](O)[C@@H]3[C@@H]4C(=O)N([C@@H](C)c5ccccc5)C(=O)[C@@H]4CC[C@@H]23)cc1 | -0.253
21 | COc1ccc(COC(=O)NN=C2C[C@@H](O)[C@@H](O)[C@@H]3[C@@H]4C(=O)N(Cc5ccccc5)C(=O)[C@@H]4CC[C@@H]23)cc1 | 0.57
22 | CC(C)[C@@H](OCc1ccccc1)[C@H](C)C=NO[C@@H](C)c1cn([C@H](CO)Cc2ccccc2)nn1 | 0.08
23 | CCOC(=O)[C@H](Cc1ccccc1)NC(=O)CCC1CC(OC(=O)NCc2ccc3c(c2)OCO3)CC2(CCCC(COC(=O)NCCOc3ccccc3)O2)O1 (stereo not given in full) | 0.777
24 | COC(=O)[C@H](C)NC(=O)CCC1CC(OC(=O)NCc2ccc3c(c2)OCO3)CC2(CCCC(COC(=O)NCCCN3CCCC3=O)O2)O1 (stereo not given in full) | 0.23
25 | O=C(NN=C1C[C@@H](O)[C@@H](O)[C@@H]2[C@@H]3C(=O)N(Cc4ccc5c(c4)OCO5)C(=O)[C@@H]3CC[C@@H]12)OCc1ccccc1 | 0.921
26 | CCN1C(=O)[C@H]2[C@H]3[C@H](O)[C@H](O)CC(=NOCC[C@@H]4C=C[C@H](OC(C)=O)[C@@H](COC(C)=O)O4)[C@@H]3CC[C@H]2C1=O | 0.535
27 | COC(=O)[C@H](C)NC(=O)CCC1CC(OC(=O)NCc2ccc3c(c2)OCO3)CC2(CCCC(COC(=O)NCCC(C)C)O2)O1 (stereo not given in full) | 0.363
28 | CO[C@H]1COC(=O)CC=C[C@H](C)[C@H](OC)COC(=O)[C@@H](C)NC(=O)CC=C[C@@H]1C | 0.491
29 | O=C1C=C[C@@H](O)[C@@H]2[C@@H]3C(=O)N(Cc4ccccc4)C(=O)[C@@H]3CC[C@@H]12 | 0.0502
30 | CCOC(=O)[C@H](Cc1ccccc1)NC(=O)CCC1CC(OC(=O)NCc2ccc3c(c2)OCO3)CC2(CCCC(COC(=O)NCCc3ccc(Cl)cc3)O2)O1 (stereo not given in full) | 0.0231

Source: PubChem BioAssay
